Measured values from PubChem BioAssay AID1159580 (chemical genetic matrix, 2015).
The campaign covered roughly 5,500 compounds. About 2,000 (36%) were called active. Another 18% or so got no clear call; they are omitted. Rule as the data show it: active = normalized growth mostly below about 0.91 (no sharp cut-off); inconclusive = no clear call, values can overlap the other calls; inactive = mostly above about 0.92. This is one part of the list.

Experiment: chemical genetic growth profiling, strain panel (AID 1159580);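 also: tested at 20 µM; growth read once vehicle control cultures reached saturation at 30 °C; 1 = growth at the plate median or of vehicle wells; lower values mean less growth of the strain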
Details: S. cerevisiae deletion strains, growth OD

Measured: normalized growth

NNC(=O)c1ccc(O)cc1
inactive: locus YAL013W, strain DEP1, stronger effect = lower value 0.949 | locus YAL040C, strain CLN3, stronger effect = lower value 0.963 | locus YCL061C, strain MRC1 (second series), stronger effect = lower value 0.991 | locus YDR150W, strain NUM1, stronger effect = lower value 1.01 | locus YDR363W, strain ESC2, stronger effect = lower value 0.99 | locus YER002W, strain NOP16, stronger effect = lower value 0.985 | locus YGR078C, strain PAC10, stronger effect = lower value 0.992 | locus YJR075W, strain HOC1, stronger effect = lower value 0.988 | locus YMR263W, strain SAP30, stronger effect = lower value 0.986 | locus YNL153C, strain GIM3, stronger effect = lower value 0.989 | locus YNL175C, strain NOP13, stronger effect = lower value 0.994 | locus YNL197C, strain WHI3, stronger effect = lower value 0.991 | locus YNL224C, strain SQS1, stronger effect = lower value 0.974 | locus YNL322C, strain KRE1, stronger effect = lower value 0.97 | locus YOR083W, strain WHI5 (second series), stronger effect = lower value 1.05 | locus YPL055C, strain LGE1, stronger effect = lower value 0.977 | locus YPL241C, strain CIN2, stronger effect = lower value 0.988
